A selection: hits, their analogues and other compounds. The true share with any hit is near 1.4%.
BRCA1 expr up – activators of BRCA1 expression | MCF7-BRCA1-FFLuc reporter, luminescence, 48 h; response scale: scaled: vehicle 0%, 10 µM genistein 100% | Potency, µM (highest dose often 46.1 µM), for inactives: at the top dose activation, hits mostly activators | 1.1% of 380,000 active; further: potency means the concentration at half of the fitted maximal effect; nearly all actives have a fitted effect of over 80% in size
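Luminescence from a BRCA1-driven firefly luciferase in MCF7 cells was read after 48 h compound exposure at 37 C. Data normalized against DMSO and a 10microM genistein activation control, then curve-fitted across the titration.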
TSHR antagonist – antagonists of human thyroid stimulating hormone receptor. P16473. TSHR-expressing cells, TSH-stimulated cAMP HTRF, 2 h; hits give low values. activity change, negative = inhibition, % at 11.5 µM. 0.2% of 330,000 active. AID 504810;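 active means activity change below a set negative limit, meaning inhibition stronger than a set level, cut at about -70% in these data; inconclusive means activity change between two set negative limits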; further: on the % scale 0 is the no-effect control and ±100 the full control effect
Target sequence (P16473 whole entry, looked up): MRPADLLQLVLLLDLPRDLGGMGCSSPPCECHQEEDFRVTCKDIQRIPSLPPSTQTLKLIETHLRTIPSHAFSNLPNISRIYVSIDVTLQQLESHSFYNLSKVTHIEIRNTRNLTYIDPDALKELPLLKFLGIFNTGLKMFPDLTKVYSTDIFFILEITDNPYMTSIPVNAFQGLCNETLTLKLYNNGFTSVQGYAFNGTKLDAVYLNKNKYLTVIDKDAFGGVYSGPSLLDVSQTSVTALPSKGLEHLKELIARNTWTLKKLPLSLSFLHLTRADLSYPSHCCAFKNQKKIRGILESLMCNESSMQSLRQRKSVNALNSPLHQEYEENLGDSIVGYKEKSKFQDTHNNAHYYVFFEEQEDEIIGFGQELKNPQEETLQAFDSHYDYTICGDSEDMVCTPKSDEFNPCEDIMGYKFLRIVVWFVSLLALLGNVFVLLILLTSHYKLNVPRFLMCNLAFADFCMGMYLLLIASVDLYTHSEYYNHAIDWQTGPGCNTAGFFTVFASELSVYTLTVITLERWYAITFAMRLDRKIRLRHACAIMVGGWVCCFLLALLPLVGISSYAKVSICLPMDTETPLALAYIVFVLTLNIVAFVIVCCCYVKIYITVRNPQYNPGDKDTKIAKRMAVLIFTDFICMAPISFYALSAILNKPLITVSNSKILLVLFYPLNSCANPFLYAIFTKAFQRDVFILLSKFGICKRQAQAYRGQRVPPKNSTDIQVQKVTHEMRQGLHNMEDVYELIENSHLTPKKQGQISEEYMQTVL
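Antagonism was scored as loss of TSH-driven cAMP in TSHR cells, stimulated with 4nM TSH (EC80) for 2 hours at 37 deg C and detected by homogeneous HTRF competition immunoassay.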
N370S GC – inhibitors or activators of N370S glucocerebrosidase for Gaucher disease. N370S GC spleen homogenate, 4MU-glucoside fluorescence. Potency, µM (doses to about 59.4 µM), without a hit: top-dose activity change, negative = inhibition, usual class: inhibitors. 0.092% of 330,000 active;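 further: potency means the concentration at half of the fitted maximal effect; 0% = full enzyme activity and -100% = no enzyme basal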
p53 reactivator – restores transcriptional activity of mutant p53 | H1299 p53-A138V BP100-luciferase reporter, luminescence, 24 h | 0.063% of 320,000 active | AID 504706 | Potency, µM (doses to about 92.2 µM), inactives show top-dose activity change, positive = activation, usual class: activators; further: potency means the concentration at half of the fitted maximal effect; % of control where 0% means no effect; nearly all actives have a fitted effect of over 45% in size
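H1299 (p53-null), stable ts p53-A138V + BP100-Luc; 1000 cells/well, Opti-MEM/10% FBS; cpd 4 pt, 1:5; 24 h, 37 deg C, 5% CO2; detection reagent 10 min RT; luminescence.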
GLS inh – glutaminase GLS (human) inhibition; 0.21% of 410,000 active; AID 624170; Potency, µM (series often up to 45.5 µM), for the others: at the top dose activity change, negative = inhibition, hits mostly inhibitors; GLS enzymatic activity, qHTS titration; O94925; further: potency means the concentration at half of the fitted maximal effect; on the % scale 0 is the no-effect control and ±100 the full control effect
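hKGA; 45 mM KH2PO4 pH 8.2 + 0.02% Tween-20; cpd via pin tool; 1 mM Gln soln; GluOx/HRP/Amplex Red; RT 30 min; fluor. t0 & final.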
TCR activator – T cell receptor activation. AID 504894. 330,000 tested, under 10 active. primary human leukocytes, anti-CD3, IL-2 HTRF, 48 h. Potency, µM (top dose mostly 9.22 µM), for the others: at the top dose activation of IL-2 secretion, most hits filed as activators; further: % of control where 0% means no effect
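HTRF read-out of IL-2 secretion: europium cryptate donor excited at 320nm, d2 acceptor emission at 665nm. Cells were primary human leukocytes incubated 48 hr with compounds and a-CD3 beads, supplying TCR signal only.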
* = called active by the depositor; ? = inconclusive; / = not tested or not shown; [ ] = remark or other dose. Unless noted, the call rests on the fitted dose curve; in most records, active means well fitted curve in the direction sought with a large enough effect; inconclusive means small, poorly fitted or top-dose-only effect, or another doubt; inactive means no such curve, though single readings can be large; an effect the other way counts as inactive or inconclusive.

SMILES	BRCA1 expr up	TSHR antagonist	N370S GC	p53 reactivator	GLS inh	TCR activator
Oc1ccc(/C=N/N2CCN(C3c4ccccc4-c4ccccc43)CC2)cc1O	-33.4%	-12.7	-12.3%	1.9%	11.2µM*	3.1%
Cc1ccc2nc(-c3ccc(N4C(=O)CC(N5CCN(CCO)CC5)C4=O)cc3)sc2c1 (stereo not drawn)	48.6%	0.1	17.8µM*	?	12.2%	2.8%[46.1 µM]
c1ccc2c(CCC3CCNCC3)c[nH]c2c1	/	/	/	/	17.2%	/
CC1(OC(=O)c2cccs2)C(=O)C=C2C=C3CCCN3C=C2C1=O (stereo not drawn)	-5.4%	-2.8	0.2%[12.8 µM]	-0.7%	15.8µM*	1.3%
CS(=O)(=O)c1ccc(C(=O)OCC(=O)NCC2CCCO2)cc1[N+](=O)[O-] (stereo not drawn)	-6.1%	/	/	/	/	/
CC(C)Sc1nnc(NC(=O)c2ccc3c(c2)OCO3)s1	2.51µM*	-3.7	1.9%	?	-0.9%	4.2%
CC(Sc1ccc2c(c1)OCCO2)C(=O)Nc1ccc2c(c1)OCO2 (stereo not drawn)	4.6%	5.7	8.3%	0.7%	-13.9%	-4.4%
CN(C)c1ccc(CC2CCc3ccccc32)cc1 (stereo not drawn)	35.3%	/	/	/	/	/
COc1ccc(C2NC(=S)N3C(c4ccc(OC)c(OC)c4)NC(=S)N23)cc1OC (stereo not drawn)	/	/	/	/	0.6%	/
Cc1ccc(NC(=O)CCc2c(C)nn(-c3ccc(N4CCCCC4)nn3)c2C)cc1F	3.16µM*	-8.3	-13.9%	14.0%	5.6%	-2.9%
O=C(C[n+]1csc2ccccc21)c1ccc(O)c(O)c1	10.6%	/	/	/	/	/
CC(C)(C)c1cc(NC(=O)c2cccnc2)no1	7.08µM*	7.8	6.9%	13.6%	2.9%	-8.2%
Cn1c(CNc2nc3ccccc3n2C)nc2ccccc21	10µM*	12.0	19.9%	8.0%	8.0%	-0.8%
CCCc1nc2ccc(C)cn2c1Cc1ccccc1	?	/	/	/	0.3%	/
CCOC(=O)CNC(=O)c1sc(NC(=O)c2cccc(F)c2)nc1C	8.91µM*	13.1	1.2%	3.7%	5.2%	3.8%
Nc1ccn(Cc2ccccc2F)n1	8.8%	-72.5*	?	-3.5%	-1.4%	-5.5%
Cn1cc(-c2ccc(C(=O)Nc3cccc(Oc4ccccc4)c3)c3occc23)cn1	11.2µM*	/	/	/	3.8%	/
O=C(NC1CCCCC1)c1cc(-c2cccc(Cl)c2)on1	4.47µM*	-8.8	0.5%	19.3%	-5.4%	-0.5%
COC(=O)c1ccc(N2NC(=O)/C(=C/c3ccc(-c4ccc(Cl)c(C(=O)O)c4)o3)C2=O)cc1	24.5%	5.9	-0.7%	1.4%	?	1.3%
N#C/C(=C\c1ccc(Oc2ccc(C(F)(F)F)cc2[N+](=O)[O-])cc1)c1nc2ccccc2[nH]1	-45.6%	-70.9*	-6.0%	2.7%	-0.2%	0.0%
CC1CCc2c(C(=O)NCc3ccccn3)csc2C1 (stereo not drawn)	11.2µM*	10.5	8.3%	?	13.6%	0.5%[46.1 µM]
CCc1ccc(O)c(N=Cc2ccccc2O)c1	-23.5%	-11.7	-6.9%	?	0.8%	0.3%
CCC(=O)c1ccc(OCC(O)Cn2nc(C)cc2C)cc1 (stereo not drawn)	0.1%	-8.1	-3.0%	0.9%	-1.8%	4.1%
COC(=O)c1sc(NC(=O)c2cc(C)on2)nc1C	10µM*	-3.3	-8.8%	?	1.4%	1.1%
COc1cc(NC(=O)c2c(OC)cccc2OC)ccc1NC(=O)c1cc2ccccc2o1	11.2µM*	-2.9	-3.9%	28.5%	-16.9%	0.2%
SMILES	BRCA1 expr up	TSHR antagonist	N370S GC	p53 reactivator	GLS inh	TCR activator
COc1ccc(NC(=O)Nc2ccc(F)cc2F)c(C)c1	18.3%	12.4	3.5%	5.3%	-1.0%	-0.3%
O=C(/C=C/c1ccccc1)OCc1ccccc1	/	/	/	/	0.2%	/
CC(=O)c1c(C)nc2nc(-c3ccccc3)nn2c1C	1.7%	/	/	/	21.0%	/
CC(C)C(NC(=O)C1CCCCC1)C(=O)Nc1ccc2c(c1)OCCO2 (stereo not drawn)	4.47µM*	-0.8	9.2%	?	-13.0%	-3.0%
COC(=O)c1ccc(OCC(=O)c2cccc(OC)c2)cc1	2µM*	5.0	3.6%	?	5.5%	3.4%[46.1 µM]
O=C(Nc1ccc(Cl)cc1)Nc1nnc(SCc2ccccc2)s1	?	7.6	2.1%	28.2µM*	0.2%	-3.7%[46.1 µM]
NCCCC(O)(P(=O)(O)O)P(=O)(O)O	/	/	-2.3%	/	-6.0%	/
CN(C)c1ccc(/C=C2/CCc3ccccc32)cc1	-23.6%	/	/	/	/	/
CN(C)c1ccc(/C=C2\C=Cc3cc(N)ccc32)cc1	21.6%	/	/	/	/	/
CC(C)=CCC/C(C)=C/CO/N=C1/C[C@@H](O)[C@@H](O)[C@@H]2[C@H]3C(=O)N(c4ccc(F)cc4F)C(=O)[C@@H]3CC[C@H]12	/	/	-1.0%[12.8 µM]	/	/	/
COc1ccc(NC(=O)Cn2c(=O)n(-c3cccc(C(F)(F)F)c3)c(=O)c3sccc32)cc1	/	/	/	/	2.5%	/
O=C(Cc1ccc(OCc2ccccc2)cc1)NO	59.3%	/	/	/	/	/
O=C(NC1CCCCC1)N1CCc2ccccc21	11.2µM*	-12.8	-14.5%	?	-10.4%	0.4%
CC(C)(C)c1ccc(NC(=O)C2=CC=CN3CCS(=O)(=O)N=C23)cc1	10µM*	37.4	/	?	1.0%	0.5%
C/C(=N/NC(=O)c1ccco1)c1cccc(NC(=O)c2ccc(C)s2)c1	74.3%	-2.3	10.9%	10.7%	-16.0%	-3.1%[46.1 µM]
Cc1cc(C)cc(NC(=O)c2cc(Cl)sc2Cl)c1	10.6%	-20.5	6.1%	-3.4%	5.3%	-0.5%[46.1 µM]
CN(CC(=O)Nc1ccccc1Cl)C(=O)COC(=O)c1nc(Cl)c(Cl)c(Cl)c1Cl	-86.9%	-89.0*	-7.2%	-30.3%	2.0%	6.5%
Cc1ccc(NC(=O)CCC(=O)c2cccs2)c(O)c1	11.2µM*	21.1	13.7%	17.3%	15.9%	-1.1%
COc1cc(-c2nc3ccc(Cl)cn3c2Nc2ccc3c(c2)OCCO3)ccc1O	/	/	/	/	2.1%	/
C(=N\N1CCN(c2ccccn2)CC1)/c1cccc2ccccc12	4.9%	-7.9	-0.2%	3.3%	-9.8%	-1.2%

Bioassay records as filed in PubChem BioAssay.
